Vif-APOBEC3G blk = qHTS for Inhibitors of Vif-A3G Interactions: qHTS | hit rate 0.076% among 410,000 | HeLa A3G-eYFP + Vif (tagged APOBEC3G with the HIV-1 protein that degrades it), YFP fluorescence, overnight | Potency, µM (series often up to 46.1 µM), inactives show top-dose activity, negative = active, most hits filed as inhibitors | DNA dC->dU-editing enzyme APOBEC-3G (Homo sapiens), Q9HC16 | AID 602310, 2012; note: % is set by controls: 0 for no effect and ±100 for the full control effect; nearly all actives have a fitted effect of over 60% in size
Target sequence (Q9HC16 whole entry, looked up): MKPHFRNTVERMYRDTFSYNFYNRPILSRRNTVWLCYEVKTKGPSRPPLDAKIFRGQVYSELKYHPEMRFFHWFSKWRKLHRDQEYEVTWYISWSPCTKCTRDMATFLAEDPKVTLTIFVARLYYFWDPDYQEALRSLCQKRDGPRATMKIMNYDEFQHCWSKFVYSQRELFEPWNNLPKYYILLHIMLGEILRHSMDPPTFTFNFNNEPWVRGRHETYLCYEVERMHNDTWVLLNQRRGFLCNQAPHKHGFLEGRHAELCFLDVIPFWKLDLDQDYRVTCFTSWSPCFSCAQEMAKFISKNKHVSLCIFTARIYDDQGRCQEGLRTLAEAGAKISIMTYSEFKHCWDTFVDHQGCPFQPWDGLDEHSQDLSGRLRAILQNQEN
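HeLa cells stably expressing Vif and C-terminally eYFP-tagged A3G, seeded overnight at 37 deg C, then exposed to compound by pintool overnight at 37 deg C. Rise in yellow fluorescence (Ex 488/Em 500-530, Acumen) marks blocked Vif-driven A3G degradation.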
PINK1 modulator = A Quantitative High throughput Screen to Identify Chemical Modulators of PINK1 Expression | AID 624263, 2012 | hit rate 0.2% among 410,000 | PINK1 immunofluorescence, high-content cytometry, 24 h | Potency, µM (series often up to 76.6 µM), for inactives: at the top dose activation (PINK1 increase), hits mostly activators; active = well fitted activation curve with a large enough effect; inconclusive = small, poorly fitted or top-dose-only effect; cell line not stated here; note: % of control where 0% means no effect; nearly all actives have a fitted effect of over 65% in size
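Stable cell line treated 24 h with compounds at 5 concentrations (CCCP controls), then fixed and immunostained for PINK1 plus nuclear and cell stains; PINK1 immunofluorescence quantified by laser-scanning microplate cytometry.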
FUS suppressor = qHTS for Suppressors of FUS Proteinopathy: Primary screen using FUS-linked yeast assay; S. cerevisiae FUS-expressing, growth rescue, OD600, 24 h; Potency, µM (titrated, usually from 76.6 µM), usual class: activators; hit rate 0.24% among 390,000;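 note: plate controls were DMSO vehicle for no effect and reference control for full effect; nearly all actives have a fitted effect of over 55% in size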
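Absorbance at 600 nm, taken 24hr after compound addition, measured rescue of FUS-yeast growth at 30C. Induction used 2% galactose with seeding at OD 0.005. Controls: CP55940 from 92uM final, DMSO only.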
Glioma ERSR ind = qHTS for Inducers of the Endoplasmic Reticulum Stress Response (ERSR) in Human Glioma: qHTS | U87-MG GRP78 promoter luciferase reporter, 16 h | hit rate 0.02% among 420,000 | Potency, µM, for the others: at the top dose activation, hits mostly activators; note: series mostly up to about 76 µM; % of control where 0% means no effect; nearly all actives have a fitted effect of over 35% in size
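Stably transfected U87-MG human glioma cells carrying a GRP78-based luminescent sensor were seeded at 1000 cells/well, pin-dosed with compounds and incubated 16 h. Luciferase reagent was then added, and end-point luminescence was read after 10 min at room temperature.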
Vif-APOBEC3F blk = qHTS for Inhibitors of Vif-A3F Interactions: qHTS | HeLa A3F-eYFP + Vif (tagged APOBEC3F with the HIV-1 protein that degrades it), YFP fluorescence increase | Potency, µM (top dose mostly 46.1 µM), for inactives: at the highest dose activity, negative = active | hit rate 0.2% among 390,000 | AID 602313, 2012; note: % of control where 0% means no effect; nearly all actives have a fitted effect of over 65% in size
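HeLa cells stably expressing A3F-eYFP plus Vif, plated and incubated overnight at 37 deg C, then exposed to compounds overnight at 37 deg C. Blocked degradation read as raised yellow fluorescence (Ex 488/Em 500-530).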
Abeta rescue = qHTS for compounds that reverse cellular toxicity of Amyloid beta (A-beta) peptide in yeast: Primary Screen | hit rate 0.063% among 410,000 | yeast expressing A-beta42, growth rescue, OD600, 48 h; response scale: 0% DMSO, 100% iron-clioquinol control | Potency, µM (highest dose often 46.1 µM), most hits filed as activators; note: nearly all actives have a fitted effect of over 55% in size
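Yeast A-beta toxicity model in growth medium with pinned compounds, 48 h at 30 C; growth read as absorbance at 600 nm. Normalized to FeCl3/clioquinol equimolar mix (positive) and DMSO (negative).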
* hit, by the source's call; i = inactive; ? = inconclusive; nt = not tested or not shown. Hits are enriched below; roughly 0.69% of the tested compounds scored in any of these assays. Unless noted, calls come from the whole dose curve; as a rule, active = well fitted curve in the direction sought with a large enough effect; inconclusive = small, poorly fitted or top-dose-only effect, or another doubt; inactive = no such curve, though single readings can be large; an effect the other way counts as inactive or inconclusive. Potency is the fitted concentration of half-maximal effect.

SMILES	Vif-APOBEC3G blk	PINK1 modulator	FUS suppressor	Glioma ERSR ind	Vif-APOBEC3F blk	Abeta rescue
Cc1ccc(Cl)cc1NC(=O)Cn1c(=O)c(CNc2ccccc2)cc2cc3c(cc21)OCCO3	-1%	11%	28µM*	-1%	7%	i
CCN(CC)c1ccc2cc(-c3nc(-c4ccc(OC)cc4)cs3)c(=O)oc2c1	6%	?	nt	-4%	-105%	i
Cc1ccc2nccnc2c1	-15%	nt	nt	-11%	nt	nt
COc1cccc(-n2c(SC)nnc2C2CCN(CCC(C)c3ccc(C)o3)CC2)c1 (stereo not given)	nt	1%	nt	-6%	nt	nt
CCN(CC)CCCOc1cc2nc(N3CCCN(C)CC3)nc(NC3CCN(C)CC3)c2cc1OC	3%	0%	nt	-7%	nt	nt
CCN(CC)c1ccc2nc3ccccc3[n+](CC)c2c1	-3%	4%	?	-10%	-19%	i
COc1cc(C(=O)NNC(=S)NC(=O)c2ccccc2C)cc(OC)c1OC	1%	-2%	i	0%	-2%	?
C=CCN1C(=O)/C(=C2/Sc3ccc(OC)cc3N2C)SC1=Nc1cccc(O)c1	11µM*	?	i	-5%	11µM*	i
COC(=O)[C@@]12C[C@@H](CC(=O)NCCC(C)C)C(=O)N(Cc3cccc4ccccc34)C1=CCC(C)(C)C2	nt	nt	14µM*	nt	nt	i
N=c1c2c(ncn1CCN1CCOCC1)Oc1ccc3ccccc3c1C2c1ccccc1 (stereo not given)	1%	nt	i	0%	-7%	i
CCCC1(c2ccccc2)NC(=O)N(CC(=O)c2[nH]c(C)c(C(=O)OCC)c2C)C1=O (stereo not given)	-6%	1%	22µM*	-4%	6%	i
O=C1C(=Cc2cccn2-c2ccccc2)C(=O)c2ccccc21	?	?	i	2%	28µM*	i
N#Cc1c(C(F)(F)F)cc(-c2ccccc2)nc1SCc1nc(N)nc(N2CCOCC2)n1	?	6%	i	2%	11µM*	i
Cc1cnc(SCc2ccccn2)nc1C1CCCN(C(=O)c2ccc3c(c2)OCO3)C1 (stereo not given)	nt	-1%	nt	1%	nt	nt
CCOC(=O)c1c(NC(=O)c2ccc(S(=O)(=O)N3CCC(C)CC3)cc2)sc2c1CCN(C)C2	?	21%	?	-11%	10µM*	i
COc1cnn(-c2ccccc2)c(=O)c1N(C)C	1%	13µM*	i	-2%	-3%	i
O=C(Cc1ccc(Cl)cc1)Nc1ncc([N+](=O)[O-])s1	-2%	?	i	1%	-4%	i
CC1(C)CC(=O)C2=C(C1)Nc1cc3c(cc1C2c1ccc2c(c1)OCO2)OCO3 (stereo not given)	-9%	0%	35µM*	5%	2%	i
COc1ccc(C(=O)NNC(=O)c2ccc(C(C)(C)C)cc2)cc1	2%	0%	i	-4%	9%	i
CC(=O)Nc1ccccc1-c1nc(CNC(=O)c2cccc(-n3cccn3)c2)c(C)o1	nt	0%	nt	-2%	nt	nt
CCCCCCCCN1C(=O)[C@H](CC(=O)NCC2CCCCC2)C[C@@]2(C(=O)OCC)CCCC=C12	nt	?	i	nt	nt	i
CC(C)(C)n1ncc2c(=O)n(Cc3ccccc3CS(=O)(=O)c3ccccc3)cnc21	0%	nt	nt	-2%	nt	nt
CCCN(CCC)c1nc(-c2ccccn2)nc2ccccc12	5%	?	i	-6%	-4%	i
COc1ccc(-c2noc(CSc3nnc(Cc4ccccc4)n3-c3cccc(C)c3)n2)cc1	-3%	?	?	0%	2%	i
CCCCNc1c(-c2ccc(Sc3ccc(OC)cc3)cc2)nc2cc(C)ccn12	2%	28µM*	?	12%	-1%	i
SMILES	Vif-APOBEC3G blk	PINK1 modulator	FUS suppressor	Glioma ERSR ind	Vif-APOBEC3F blk	Abeta rescue
Nc1nc(Cl)cc(N2CCCC2)n1	-3%	0%	i	-5%	10%	i
Cc1ccc(O)c(N=CC2=C(O)c3ccccc3C2=O)c1	-8%	0%	?	32µM*	-16%	i
Cc1ccc(S(=O)(=O)Nc2nc3ccccc3nc2N2CCOCC2)cc1	0%	-3%	i	-5%	-12%	i
CCOc1ccc(-c2cc(C(F)(F)F)c(C#N)c(SCC(=O)Nc3ccccc3)n2)cc1	13µM*	0%	i	-3%	?	i
COC(=O)[C@]12C[C@H](CC(=O)NCC3CCCCC3)C(=O)N(Cc3cccc4ccccc34)C1=C[C@H](C1CCCC1)O[C@@H]2C	nt	nt	32µM*	nt	nt	nt
COC(=O)[C@@H]1CCCN1C(=O)c1c(OC)cc(=O)n2c1CCN(Cc1ccc3nsnc3c1)CC2	nt	0%	nt	-1%	nt	nt
CCOc1ccc(CNC(=O)Cn2ccc3cc(S(=O)(=O)N4CCCCC4)ccc32)cc1	2%	0%	16µM*	0%	2%	i
COC(=O)C1=C(COc2ccc(F)cc2)NC(=O)NC1c1ccc(C)cc1C (stereo not given)	0%	11µM*	i	-4%	-2%	i
CCN(CCCNC(=O)c1cc2cc3cc(C)ccc3nc2s1)c1cccc(C)c1	0%	2%	32µM*	0%	-1%	i
CC(=O)c1ccc(-c2cc(F)cc3c2OC(CNC(=O)C(C)N2CCOCC2)C3)s1 (stereo not given)	nt	2%	nt	-1%	nt	nt
COc1cc(C=C2C(=O)c3ccccc3C2=O)cc(OC)c1OC	-10%	5%	i	-4%	25µM*	i
Cc1ccc(C)c(S(=O)(=O)NCc2nc(N3CCCC3)c3cc(Cl)ccc3n2)c1	nt	1%	nt	-4%	nt	nt
O=C(Nc1ccc(S(=O)(=O)Nc2ncccn2)cc1)c1nn(Cc2ccccc2)c(=O)c2ccccc12	7%	0%	i	-3%	-1%	i
COc1cc(C(=O)Nc2nccs2)ccc1OCc1c(C)noc1C	-10%	11µM*	i	-1%	-6%	i

Compound activity from PubChem.
